Data taken from PubChem BioAssay (NCI).
About 83,000 compounds went through this panel and 20% of them were active in at least one assay; those are over-represented in the sample as a whole.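 A percent growth of 40 corresponds to 60% growth inhibition; 0 means no net growth; -100 means all cells died. Active threshold: below 10.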 Unmarked numbers belong to inactive results. Calls of active or inactive are those of the source.

Assays:
Test in all cases: NCI-60 one-dose screen, 48 h (100 = growth as untreated, 0 = no growth, -100 = all killed)
[1] = test system: SK-MEL-2 melanoma; conditions: 10 µM unless noted
[2] = test system: EKVX NSCLC; conditions: 10 µM unless noted
[3] = test system: SN12C renal; conditions: 10 µM unless noted
[4] = test system: UO-31 renal; conditions: 10 µM unless noted
[5] = test system: TK-10 renal; conditions: 10 µM unless noted
[6] = test system: ACHN renal; conditions: 10 µM unless noted
[7] = test system: CAKI-1 renal; conditions: 10 µM
[8] = test system: CCRF-CEM leukemia; conditions: 10 µM unless noted
[9] = test system: MOLT-4 leukemia; conditions: 10 µM unless noted

Compound	growth [1]	growth [2]	growth [3]	growth [4]	growth [5]	growth [6]	growth [7]	growth [8]	growth [9]
Cn1cc(-c2nnc(N)nc2-c2cn(C)c3ccc(F)cc23)c2cc(F)ccc21	97%	101%	89.2%	82.6%	91.4%	100%	79.7%	100%	79.1%
Brc1cccc(/C=N/Nc2nc(N/N=C/c3cccc(Br)c3)nc(N3CCOCC3)n2)c1	2.64% (active)	49%	44.2%	25.5%	66.8%	26.3%	15.4%	21%	10.2%
CCOc1c(C#N)c(Nc2ccc(S(N)(=O)=O)cc2)c(C#N)c2nnc(C)n12	101%	90.5%	98.1%	78.4%	125%	90.2%	88.7%	104%	104%
CCNC(=O)Oc1ccc(/C(=C(/C)c2ccccc2)c2ccc(OCCN3CCCC3)cc2)cc1	93.3%	77.3%	78.2%	61%	102%	86%	79.9%	64%	51.7%
CCOC(=O)c1c(NC(=O)c2ccc(F)cc2F)sc2c1CCC(=O)C2	98.3%	97.7%	99%	83.8%	124%	95.6%	80.1%	98.2%	95.8%
O=C(COc1cccc2cccnc12)Nc1ccc(C(=O)/C=C/c2ccc(Cl)cc2)cc1	96.2%	80.9%	86%	67.7%	104%	94%	76.2%	83.3%	67.7%
CCNC(=O)Oc1ccc(/C(=C(/C)c2ccc(Cl)cc2)c2ccc(OCCN(C)C)cc2)cc1	98%	72.1%	77.8%	61.7%	92%	91.4%	73.4%	66.7%	50.4%
C=C(C)[C@@H]1CC[C@]2(C(=O)NCCCN(CCC#N)CCC#N)CC[C@]3(C)[C@H](CC[C@@H]4[C@@]5(C)CCC(=O)C(C)(C)[C@@H]5CC[C@]43C)[C@@H]12	102%	104%	94.3%	95.1%	101%	99.9%	75%	103%	88.1%
C=C(C)[C@@H]1CC[C@]2(C(=O)ON)CC[C@]3(C)[C@H](CC[C@@H]4[C@@]5(C)C/C(=C/c6ccc(Br)cc6)C(=O)C(C)(C)[C@@H]5CC[C@]43C)[C@@H]12	88.8%	60.5%	71.5%	63.7%	105%	76%	50%	67.8%	47.3%
COc1ccc(Cn2cc3c(c2-c2cc(OC)c(OC)c(OC)c2)CCCc2cnoc2-3)cc1	54.9%	40.2%	36.3%	30.7%	67.5%	36.3%	19.6%	15.8%	8.85% (active)
CNC(=O)c1c(NC(=O)c2ccc(F)cc2F)sc2c1CCC(=O)C2	-4.48% (active)	14.5%	17.5%	-94% (active)	38.7%	1.41% (active)	-3.18% (active)	4.01% (active)	2.03% (active)
N/C(=N\OC(=O)CSc1nc2ccccc2s1)c1ccc(Cl)cc1	101%	86.6%	102%	76.6%	127%	91.4%	83.4%	102%	96.7%
CCOC(=O)c1c(NC(=O)c2ccc(C(C)(C)C)cc2)sc2cc(OCCN3CCCCC3)ccc12	98.6%	87.5%	78.1%	74.5%	112%	93%	84.2%	56.2%	72.3%
O=C(COc1ccc(C2SCC(=O)N2c2ccccc2)cc1)c1ccccc1 (centres undefined)	103%	81.2%	92.3%	78.5%	124%	92.5%	79.2%	98.9%	88.8%
COc1cc(-c2noc(C[C@@H](NC(=O)OCc3ccccc3)C(C)C)n2)cc(OC)c1OC	99.3%	96.9%	90.1%	89.8%	96.1%	102%	100%	99.9%	93.9%
IP(CCCCCCCCCCSc1n(Cc2ccc3ccccc3c2)c(-c2ccccc2)c(-c2ccccc2)[n+]1Cc1ccc2ccccc2c1)(c1ccccc1)(c1ccccc1)c1ccccc1	-59.5% (active)	-68.2% (active)	-72.2% (active)	-4.18% (active)	-68.3% (active)	-28% (active)	-91.4% (active)	-33.7% (active)	-53.6% (active)
CN(C)C(=O)C1=NC(CO)C(=O)N(c2ccc(Cl)cc2)N1 (centres undefined)	99%	99.5%	105%	82.5%	91.1%	101%	92%	104%	103%
CCOC(=O)c1c(NCC(=O)Nc2cccc(Cl)c2)sc2c1CCCC2	93.5%	89.9%	73%	76.4%	146%	88.7%	68.4%	58%	47.2%
COc1cc(CNC(=O)/C=C/c2ccccc2)ccc1OCC(=O)NO	99.6%	95.2%	95.8%	81.8%	102%	93.3%	91.4%	105%	95.7%
Cc1ccc(Nc2ncnc3c2c(C)nn3-c2ccc([N+](=O)[O-])cc2)cc1	107%	67.8%	90%	91.3%	97.9%	62.8%	63.6%	79.8%	87.3%
C#CCOc1ccc(C(Nc2cc(Cl)ccc2Cl)c2nnnn2C2CCCCC2)cc1 (centres undefined)	95%	-8.05% (active)	91.4%	62.5%	90.8%	92%	44.4%	85.8%	68.1%
CCCCCCNC(=O)Oc1ccc(/C(=C(\C)c2ccc(OC)cc2)c2ccc(OCCN(C)C)cc2)cc1	99.8%	75%	78.8%	52.1%	107%	88.3%	82.9%	67.3%	44.5%
COc1cc(/C=C/C(=O)c2ccc(NC(=O)COc3cccc4cccnc34)cc2)cc(OC)c1OC	96.5%	82%	75.4%	67.7%	147%	80.2%	84.8%	26.5%	41%
O=C(Nc1cc(Cl)cc(Cl)c1)Nc1nc2ccc([N+](=O)[O-])cc2s1	-22.2% (active)	6.9% (active)	2.15% (active)	6.95% (active)	-1.5% (active)	3.76% (active)	6.87% (active)	10.3%	2.31% (active)
COC[C@]12CC[C@@H](C)[C@H](C)[C@H]1C1=CC[C@@H]3[C@@]4(C)CCCNC(C)(C)[C@@H]4CC[C@@]3(C)[C@]1(C)CC2	58.5%	57.8%	23.2%	60.2%	61.9%	30.7%	35%	17%	5.72% (active)
CC1(C)CC[C@]2(C(=O)O)CC[C@]3(C)C(=CCC4[C@@]5(C)C[C@@H](O)[C@@H]6OC(c7ccccc7O)OC[C@@]6(C)C5CC[C@]43C)C2C1 (some centres undefined)	85.7%	39.9%	60.1%	54.8%	52.2%	25.3%	73.5%	46.8%	39.2%
